High-throughput results deposited in PubChem BioAssay by National Center for Advancing Translational Sciences (NCATS).
ALDH1A1 block: inhibitors of human aldehyde dehydrogenase 1A1; P00352; Purified ALDH1A1, NADH fluorescence, propionaldehyde substrate; Potency, µM (series often up to 75.3 µM), inactives show at the top dose activity, negative = inhibition, actives largely listed as inhibitors; 220,000 tested, 7.3% active; AID 1030; active means well fitted inhibition curve with a large enough effect, not every such curve was filed as active; inconclusive means small, poorly fitted or top-dose-only effect, or another doubt; inactive means no such curve, though single readings can be large or run the other way;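 further: plate controls were no enzyme wells and a reference inhibitor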
NPSR antag: blocks cAMP signaling of the human neuropeptide S receptor | CHO-NPSR cells, cAMP TR-FRET, antagonist mode | Potency, µM (highest dose often 38.3 µM), without a hit: at the highest dose activity change, negative = inhibition, most hits filed as inhibitors | 220,000 tested, 1% active | AID 1461; further: nearly all actives have a fitted effect of over 50% in size
Tau fluor cs: counter-screen for tau fibril formation inhibitors. Potency, µM (top dose mostly 57.7 µM), without a hit: at the top dose activity change, negative = decrease. AID 1463. 280,000 tested, 0.93% active. tau K18 P301L Alexa594 fluorescence, heparin fibrillization; further: nearly all actives have a fitted effect of over 55% in size
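Human tau K18 P301L (15 uM unlabeled, 0.24 uM Alexa 594-labeled) in 100 mM sodium acetate pH 7 with 20 uM heparin, 6 hr at 37 C. ThT 30 uM added, 1 hr ambient; Alexa 594 FP and total fluorescence read at 555/632 nm.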
HPGD block: inhibitors of human 15-hydroxyprostaglandin dehydrogenase (HPGD). P15428. purified HPGD, NADH fluorescence kinetic, PGE2 substrate. Potency, µM, for inactives: at the highest dose activity change, negative = inhibition, hits mostly inhibitors. 150,000 tested, 4.3% active. AID 894; active means well fitted inhibition curve with a large enough effect, not every such curve was filed as active; inconclusive means small, poorly fitted or top-dose-only effect, or another doubt; inactive means no such curve, though single readings can be large or run the other way
Target sequence (P15428 whole entry, looked up): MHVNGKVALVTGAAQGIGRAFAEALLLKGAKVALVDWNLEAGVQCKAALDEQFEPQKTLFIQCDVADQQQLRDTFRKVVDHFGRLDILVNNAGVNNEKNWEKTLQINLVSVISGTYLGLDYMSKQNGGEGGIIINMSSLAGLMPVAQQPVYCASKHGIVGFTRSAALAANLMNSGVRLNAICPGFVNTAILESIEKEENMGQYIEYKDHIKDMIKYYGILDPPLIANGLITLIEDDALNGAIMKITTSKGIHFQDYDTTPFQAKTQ
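NADH formation kinetics: reaction with 30 uM PGE2 and 1 mM NAD+ (final), 20 nM enzyme, Tris-HCl pH 8 with Tween 20, after 15 min compound preincubation at room temperature. Fluorescence change, last versus first of five reads.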
Tau fibril ThT: inhibitors of human tau fibril formation, thioflavin T binding; Potency, µM (top dose mostly 57.4 µM), inactives show at the top dose activity, negative = inhibition, actives largely listed as inhibitors; recombinant tau K18 P301L (four-repeat tau fragment), heparin-induced fibrillization, ThT fluorescence; 270,000 tested, 2.1% active; further: nearly all actives have a fitted effect of over 55% in size
Target sequence (P10636 561-689 P618L limits assumed): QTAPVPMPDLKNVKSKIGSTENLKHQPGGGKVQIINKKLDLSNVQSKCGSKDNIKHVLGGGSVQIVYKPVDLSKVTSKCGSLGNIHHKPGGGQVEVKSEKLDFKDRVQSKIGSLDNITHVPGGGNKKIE
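K18 P301L tau (15 uM + 0.24 uM Alexa 594-tagged), heparin 20 uM, NaOAc pH 7, 6 h 37 C; ThT 30 uM, 1 h RT, ex 450/em 510 nm.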
Tau FP inhib: blocks human tau fibril formation measured by polarization. 280,000 tested, 0.39% active. Potency, µM (top dose mostly 57.7 µM), inactives show at the highest dose activity, negative = inhibition, hits mostly inhibitors. K18 P301L tau heparin fibrillization, Alexa594 FP, 6 h. AID 1468. P10636; further: nearly all actives have a fitted effect of over 55% in size
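Quantitative HTS format: compounds meet 15 uM recombinant K18 P301L tau and Alexa 594-tau tracer in 100 mM sodium acetate pH 7; 20 uM heparin triggers fibrillization at 37 C over 6 hr; FP gives the signal.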
Numbers without * were called inactive; ? = inconclusive; nt = no result shown; [ ] = dose if it differs, or a comment. Hits are enriched below; roughly 9.5% of the tested compounds scored in any of these assays. Unless noted, the call rests on the fitted dose curve; in most records, active means well fitted curve in the direction sought with a large enough effect; inconclusive means small, poorly fitted or top-dose-only effect, or another doubt; inactive means no such curve, though single readings can be large; an effect the other way counts as inactive or inconclusive. Unless noted, on the % scale 0 is the no-effect control and ±100 the full control effect; potency means the concentration at half of the fitted maximal effect.

SMILES	ALDH1A1 block	NPSR antag	Tau fluor cs	HPGD block	Tau fibril ThT	Tau FP inhib
CCOc1ncccc1C(=O)Nc1ccc(F)cc1	9%	9%	7%	nt	4%	4%
CCCCCSc1nc2sc3c(c2c(=O)n1-c1ccccc1)CCN(C(C)=O)C3	nt	nt	-10%	nt	?	?
CC(=O)OC[C@H]1O[C@@H](CCO/N=C2/[C@H]3O[C@@H]3[C@@H](O)[C@H]3[C@H]2CCn2c(=O)n(-c4ccccc4)c(=O)n23)C=C[C@@H]1OC(C)=O	-1%[13.5 µM]	nt	-3%[11.6 µM]	nt	-9%[11.5 µM]	-7%[11.6 µM]
Cc1nn(Cc2ccccc2Cl)c2sc(C(=O)NC(C)(C)C)cc12	-6%	?	-17%	-17%	-14%	1%
S=C(NCc1cccs1)Nc1ccccc1Cl	-2%	2%	10%	14µM*	11%	4%
CCOc1cc(/C=C2/C(=N)N3OC(C)=CC3=NC2=O)ccc1OC(=O)c1ccco1	10µM*	-26%	-17%	nt	?	0%
CCOC(=O)c1c(-c2ccc(OCC)cc2)csc1NC(=O)CCN1C(=O)c2ccccc2C1=O	-14%	-6%	-26%	-16%	-12%	-3%
COc1cc(NS(=O)(=O)c2ccc(NC(=S)NC(=O)c3ccco3)cc2)nc(OC)n1	nt	-19%	?	nt	nt	-2%
C/C(=N/Nc1ccc2ccccc2n1)c1ccccc1O	-3%[13.5 µM]	nt	nt	-9%	nt	nt
C=CCOc1ccc(/C=N/O)cc1Cl	3%	14%	-6%	-19%	-10%	15%
COc1ccc(C(=O)NC(=S)Nc2cccc(Cl)c2N2CCOCC2)cc1[N+](=O)[O-]	0.4µM*	?	?	-8%	-20%	?
CC(=O)Nc1cccc(-c2nnc(SCc3ccccc3C#N)n2C)c1	?	-9%[46.1 µM]	-9%	3%	-12%	-6%
Nc1ccc2nc(-c3ccc(O)cc3)sc2c1	nt	nt	?	nt	7.9µM*	3%
COC(=O)c1ccc(C(=O)NN)cc1	nt	-9%	-3%	nt	?	8%
Cc1cc2c(nc1C)CCCN2C[C@H](C)O/N=C1/[C@H]2O[C@@H]2[C@@H](O)[C@H]2[C@H]1CCn1c(=O)n(-c3ccccc3)c(=O)n12	?	nt	0%[11.6 µM]	nt	-6%[11.5 µM]	2%[11.6 µM]
COc1cc(/C=N/NC(=O)c2cccc(NC(=O)c3ccccc3Cl)c2)ccc1O	13µM*	-11%	?	nt	?	2%
COc1ccc(C(=O)Nc2ccc(N3CCN(c4ccc(OC)cc4)CC3)c(C#N)c2)cc1	?	3.2µM*	5%	?	?	5%
O=C1CN(C(=O)Cn2ncc(Cl)c(Cl)c2=O)c2ccccc2N1	3.2µM*	-32%	-6%	nt	?	-8%
Cc1ccccc1NC(=O)CSc1n[nH]c(-c2ccco2)n1	-3%	-1%	-1%	nt	-6%	-5%
COc1ccc(Cl)cc1C(=O)NCC(c1ccc(N(C)C)cc1)N1CCCC1 (stereo not given)	nt	nt	-3%	nt	-4%	0%
O=C(CC1SC(=Nc2ccccc2)N(Cc2ccccn2)C1=O)Nc1ccc(Br)cc1 (stereo not given)	7.1µM*	-40%	?	?	3%	-17%
CCOC(=O)CSC1=C(C#N)C(c2ccc(Cl)cc2)C(C(=O)OC)C(=O)N1 (stereo not given)	25µM*	-27%[46.1 µM]	-11%	-26%	-5%	0%
COC(=O)C1=C(C(=O)OC)[C@@H]2N(C)c3ccc(OC)cc3[C@@]23C[C@@H](C(=O)OC)N(S(=O)(=O)c2ccc(C(F)(F)F)cc2)C3=N1	9%[13.5 µM]	nt	-23%[11.6 µM]	4%	1%[11.5 µM]	1%[11.6 µM]
COCCCN1C(=O)C(O)=C(C(=O)c2ccco2)C1c1ccccc1 (stereo not given)	28µM*	?	3%	-11%	-4%	6%
COc1cccc(CNC(=O)CCC2CCCN(C(=O)c3cccc(Cl)c3)C2)c1 (stereo not given)	?	13%	-9%	nt	-7%	-4%
C/C(=N\NC(=O)c1ccc(COc2ccccc2)cc1)c1ccncc1	25µM*	8%	1%	nt	?	3%
COc1ccc(/C=N/N=C2\SC(CC(=O)O)C(=O)N2c2ccccc2)cc1 (stereo not given)	20µM*	4%	1%	-14%	-4%	-5%
CN(C)c1ccc(-c2nc(Nc3ccncc3)c3ccccc3n2)cc1	-5%	nt	7.1µM*[quencher]	?	7.1µM*	?
CCc1ccc(OCC(=O)Nc2cc(-c3ccc(C)cc3)no2)cc1	nt	nt	-2%	nt	?	-7%
C=CCn1c(O)c(CN2CCCCC2)c(C)c(C#N)c1=O	?	6%	-25%	nt	25µM*	?
